# Bioassay records as filed in PubChem.
# Only a selection was taken, and hits are over-represented in it overall.
# TTR transcr act = increases transthyretin transcription. 1.3% of 92,000 active. activation, % at 16.7 µM. SH-SY5Y TTR promoter Gaussia luciferase, luminescence; 100% = recombinant luciferase protein wells. AID 1117267;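 active = activation above the mean of all tested compounds plus 3 SD, cut at about 9.5% in these data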;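 note: cells exposed to compounds for one day before reading; 0% = median of all test compound wells on the plate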
# TTR inh HuH7 = counter-screen for TTR activators: TTR transcription inhibitors in HuH7 cells; shares compounds with TTR transcr act; HuH7 TTR promoter-Gaussia luciferase reporter, luminescence; inhibition, % at 16.7 µM; 4% of 1,100 active; AID 1117279;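 active = average inhibition above the solvent-only control wells' mean plus 3 SD, cut at about 15% in these data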;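 note: 0% = cells with DMSO only and 100% = cells with inhibitor control FD; inhibitors lower well luminescence so higher value means more inhibition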
# TTR act confirm = human TTR transcription activation, confirmation | activation, % at 16.7 µM | AID 1117280 | shares compounds with TTR transcr act | SHSY5Y TTR promoter Gaussia luciferase, luminescence; 100% = purified Lucia enzyme wells, no cells | 1,100 tested, under 10 active;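 active = mean activation above a set limit taken from the earlier primary screen, cut at about 11% in these data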;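 note: 0% = DMSO-treated cells and 100% = recombinant Lucia luciferase without cells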
# Numbers without * were called inactive.
SMILES,TTR transcr act,others
CC1(C)CC(=O)C=C(c2ccc(CO)cc2)C1=O,0.5,
O=C1CCC(CNc2ccccc2)N1c1ccccc1 (configuration not stated),0.8,
COc1cc(C2c3c(c(C)c(C)oc3=O)Oc3c(C)c(C)oc(=O)c32)ccc1OS(=O)(=O)c1ccc(C)cc1,2.1,
COc1ccc(-c2noc(CCC(=O)N3CCN(c4ccccc4C(F)(F)F)CC3)n2)cc1,-0.2,
NS(=O)(=O)c1ccc(CCNC(=O)CNC(=O)c2ccc(Oc3ccccc3)cc2)cc1,-0.3,
CCC(C)NC(=O)Cn1c(=O)sc2ccccc21 (configuration not stated),3.2,
Cc1csc(NC(=O)c2ccccc2)n1,-0.5,
C[C@H]1CN([C@@H](C)CO)S(=O)(=O)c2ccc(Br)cc2O[C@H]1CN(C)C(=O)CN(C)C,-0.5,
COc1cccc(C(=O)OCC(=O)N2CCc3ccccc32)c1OC,11.7*,TTR inh HuH7=-16.8;TTR act confirm=1.3
O=C(COC(=O)CCSc1ccccc1Cl)Nc1ccc(F)cc1F,10.0*,TTR inh HuH7=-6.0;TTR act confirm=3.4
COc1ccc(/C=C/C(=O)OCC(=O)c2c(N)n(C)c(=O)n(C)c2=O)c(OC)c1,9.8*,TTR inh HuH7=0.3;TTR act confirm=0.4
c1cncc(CNc2nc(N3CCOCC3)nc(N3CCOCC3)n2)c1,0.5,
COc1ccc(CN(C(=O)Cn2nnc3ccccc32)C(C(=O)NC(C)(C)C)c2ccco2)cc1 (configuration not stated),9.9*,TTR inh HuH7=-8.9;TTR act confirm=-0.5
CC1(C)CC(=O)C2=C(C1)N=C1SCCC(=O)N1C2c1ccccc1 (configuration not stated),-1.3,
O=S(=O)(c1ccc(Cl)nc1)N(Cc1ccccc1)Cc1ccccc1,-2.7,
Cc1ccc(NC(=O)COC(=O)C2CC2)c(Br)c1,-0.4,
O=C(Cc1nnc(NC(=O)Nc2ccc(F)cc2)s1)Nc1ccccc1,3.2,
COc1ccccc1NS(=O)(=O)c1cc(NC(=O)CCNC(C)=O)ccc1C,-0.6,
S=c1[nH]nc(-c2cc(-c3ccccc3)n[nH]2)n1/N=C/c1ccc(Cl)cc1,0.6,
CCCCCC(=O)N1C[C@H](n2cc(COC(=O)c3ccccc3)nn2)[C@@H](O)C[C@@H]1c1ccc(OC)cc1,0.7,
COC(=O)[C@]1(Cc2ccccc2)N[C@H](CN(C)C(=O)c2ccc(C(C)(C)C)cc2)[C@@H]2C(=O)N(Cc3ccccc3)C(=O)[C@@H]21,1.0,
O=C(NNC(=O)c1cnccn1)c1ccc(Cl)cc1,-2.3,
CCCC1CCC2(CCCN2CCOC(=S)Nc2ccccc2Br)CC1 (configuration not stated),6.6,
COC(=O)C(CCSC)NC(=O)C(NC(=O)C1CCC(C)CC1)C(C)C (configuration not stated),-2.4,
COc1ccc(NC(=O)Nc2nnc(N3CCCCC3C)s2)cc1OC (configuration not stated),-0.5,
SMILES,TTR transcr act,others
Cn1nc(-c2ccc(N3CCN(CCO)CC3)c([N+](=O)[O-])c2)c2ccccc2c1=O,-2.3,
Cc1cc(C)cc(C(=O)N2CCCCC2)c1,-1.6,
O=C1Oc2ccccc2C2(O)C3CCCCCC3C12 (configuration not stated),13.3*,TTR inh HuH7=-11.3;TTR act confirm=-0.2
COc1ccc(C)cc1NC(=O)COC(=O)C1CCN(C(=O)c2ccc(Cl)cc2)CC1,14.7*,TTR inh HuH7=-10.9;TTR act confirm=1.1
O=S(=O)(c1ccccc1)N1CCN(C(=S)Nc2ccccc2Cl)CC1,-0.5,
COc1cc(-c2cc(C(=O)NN3CCN(C)CC3)c3ccccc3n2)cc(OC)c1OC,35.8*,TTR inh HuH7=-10.8;TTR act confirm=3.0
O=C(CCS(=O)(=O)c1ccccc1)Nc1ccc(Cl)cn1,-0.1,
O=C(/C=C/c1ccco1)OCC(=O)N1CCCCC1,2.2,
CCCc1nc2sc3ccccc3c(=O)c2c(=O)n1Cc1ccccc1,-0.6,
COc1ccc(NC(=O)/C=C/C(=O)O)c(OC)c1,1.5,
O=C(OCC(=O)N1CCCc2ccccc21)c1cc(S(=O)(=O)N2CCOCC2)ccc1O,2.1,
Fc1ccc(Nc2nc(N3CCOCC3)nc(N3CCOCC3)n2)cc1,0.7,
COC(=O)C[C@H]1CC[C@H](NC(=O)Nc2ccccc2F)[C@@H](CO)O1,1.0,
O=S(=O)(c1ccc(SCc2c(F)cccc2Cl)nc1)N1CCCC1,-0.8,
COc1ccc(Sc2cccc3c2S(=O)(=O)N([C@H](C)c2ccccc2)C[C@@H](COCc2ccccc2)O3)cc1OC,-1.4,
CC1C(=O)N(Cc2cn(CCC3OCCO3)nn2)CCS(=O)(=O)N1Cc1ccc(-c2ccncc2)cc1 (configuration not stated),-1.6,
CN(CC1COc2ccccc2O1)C(=O)CSc1ncnc2sccc12 (configuration not stated),0.2,
S=c1[nH]nc(-c2cc(-c3ccccc3)n[nH]2)n1/N=C/C=C/c1ccccc1,3.9,
O=C(COC(=O)CCS(=O)(=O)c1ccccc1)Nc1ccc(N2CCCCC2)cc1,-0.4,
CCCCCCC/C=C(\C)[C@@H](O)[C@@H](C)C(=O)N1CCC[C@@H]1C(=O)O,0.1,
O=C(NCc1ccccn1)c1ccc(Cl)cc1Cl,0.3,
Cc1cccc(C)c1NC(=O)C1(C)CCC(=O)N1C1CCN(Cc2ccccc2)CC1 (configuration not stated),-0.2,
CCOc1ccc(C(=O)NCc2ccccc2OC)cc1,15.1*,TTR inh HuH7=-11.6;TTR act confirm=0.2
S=c1[nH]nc(-c2cc(-c3ccccc3)n[nH]2)n1/N=C/c1cccs1,0.2,
CCCCCCC(=O)Oc1cccc(C2=CC(=O)CC(C)(C)C2=O)c1,9.7*,TTR inh HuH7=-0.3;TTR act confirm=-0.3
SMILES,TTR transcr act,others
Cc1ccc(CN2C(=O)N/C(=C\c3ccc(-c4ccc(C(=O)O)cc4C)o3)C2=O)cc1,10.7*,TTR inh HuH7=-17.7;TTR act confirm=-0.5
CC(C)(N[C@@H](Cc1ccccc1)C(=O)NCCc1c[nH]c2ccccc12)C(=O)NC1CCCCC1,-0.4,
Cc1cccc(CSc2nnc(NC(=O)c3ccco3)s2)c1,1.9,
Cc1ccc(NC2c3ncccc3C(=O)N2Cc2cccs2)cc1 (configuration not stated),1.8,
Nc1ncnc2c1ncn2[C@H]1C[C@H](O)[C@@H](CO)O1,8.9,
CCOC(=O)Cn1c(=O)sc2ccccc21,17.3*,TTR inh HuH7=-3.9;TTR act confirm=0.1
COc1cc2c(c(OC)c1OC)C(=O)C(=Cc1ccccc1)O2,-0.1,
CCN1C(=O)[C@H]2[C@@H](c3ccccc3)N[C@]3(CCCN(Cc4ccccc4)C3=O)[C@H]2C1=O,0.0,
CCC(CC)n1c(C)cc(=O)n1C(CC)CC,-0.3,
CS(=O)(=O)N1N=C(c2cccs2)CC1c1ccccc1 (configuration not stated),0.5,
CCCc1nnc(-c2ccc(OC)cc2)o1,11.7*,TTR inh HuH7=-1.3;TTR act confirm=-0.8
CC1C(=O)N(Cc2cn(CCC3OCCO3)nn2)CCS(=O)(=O)N1Cc1ccc(-c2cccc(N(C)C)c2)cc1 (configuration not stated),36.9*,TTR inh HuH7=-4.3;TTR act confirm=1.3
c1ccc2c(c1)COC(CN1CCCCC1)OC2,1.3,
COc1ccc(N2CCN(C3CCCN(C(=O)CN4CCOC4=O)C3)CC2)cc1 (configuration not stated),-0.9,
